Our source for the Potency and outcome values is PubChem BioAssay (Tox21).

Test [1] in a line: qHTS assay to identify small molecule agonists of the vitamin D receptor (VDR) signaling pathway - cell viability counter screen (AID 743224). Note: nearly all actives have a fitted effect of over 50% in size. Note: potency is the fitted concentration of half-maximal effect. In a few lines:
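Here cell health was gauged by luminescent ATP detection (CellTiter-Glo, 30 min RT) in VDR-bla cells that had been incubated with test compounds for 16 h at 37C and 5% CO2.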

Test [2] in a line: qHTS assay to identify small molecule antagonists of the vitamin D receptor (VDR) signaling pathway - cell viability counter screen (AID 743225). Note: nearly all actives have a fitted effect of over 50% in size. Note: potency is the fitted concentration of half-maximal effect. In short, it runs like this: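 Same-well multiplex: following 16 h treatment of HEK 293T cells carrying a UAS-driven beta-lactamase reporter with compound and agonist (3 nM final), and a 2 h FRET substrate step, CellTiter-Glo was added and luminescence read after 30 min.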
On the technique in general: In qHTS, concentration-response curves come from the screen itself.

Test [3] in a line: qHTS assay to identify small molecule agonists of the NFkB signaling pathway - cell viability counter screen (AID 1159515; calls by dose curve; note: nearly all actives have a fitted effect of over 55% in size; note: potency is the fitted concentration of half-maximal effect). In short, it runs like this:
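5 hr compound treatment of NFkB-bla ME-180 cells (2,000/well, seeded overnight beforehand), followed by reporter substrate for 1.5 hr. CellTiter-Glo added afterward; luminescence after 30 min RT.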

The nature of test [4]: qHTS assay to identify small molecule agonists of the endoplasmic reticulum stress response signaling pathway - cell viability counter screen (AID 1159517; calls by dose curve; note: nearly all actives have a fitted effect of over 50% in size; note: potency is the fitted concentration of half-maximal effect). In a few lines:
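CellTiter-Glo was added to wells already read for beta-lactamase FRET, and luminescence was recorded 30 min later. Cells: ESRE-bla HeLa, 1,500 per well, compound exposure 5 hr at 37 C.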

Test [5] is described as follows: qHTS assay to identify small molecule antagonists of the retinoid-related orphan receptor gamma (ROR-gamma) signaling pathway - cell viability counter screen (AID 1159520). Note: nearly all actives have a fitted effect of over 50% in size. Note: potency is the fitted concentration of half-maximal effect. In a few lines:
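Tet-on ROR gamma CHO cells (1,000/well) were plated 4 hr, given compounds in DMSO for 2 hr at 37 C, then induced with 1 uM final doxycycline for 16 hr. Viability was read as ATP by CellTiter-Glo luminescence after 30 min.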

Test [6] in a line: qHTS assay to identify small molecule agonists of the AP-1 signaling pathway - cell viability counter screen (AID 1159525; calls by dose curve; note: nearly all actives have a fitted effect of over 55% in size; note: potency is the fitted concentration of half-maximal effect). In a few lines:
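ME-180 AP-1-bla, 2500 cells/well, Opti-MEM + 0.5% dialyzed FBS; overnight 37 °C; cpd 15-pt titration, 5 h 37 °C; CellTiter-Glo 30 min RT; luminescence read; normalised to TOAB and DMSO controls.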

Test [7] in a line: qHTS assay to identify small molecule agonists of the RXR signaling pathway - cell viability counter screen (AID 1159529). Note: nearly all actives have a fitted effect of over 50% in size. Note: potency is the fitted concentration of half-maximal effect. In short, it runs like this: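 Counter screen: CellTiter-Glo luminescence. Cells: RXR-alpha-UAS-bla HEK 293T. Medium: 2% charcoal-stripped FBS. Treatment: 16 h, 37 C. Reagent incubation: 30 min, RT.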
Test [8] in a line: qHTS assay to identify small molecule antagonists of the retinoid acid receptor (RAR) signaling pathway - cell viability counter screen (AID 1159551). Note: nearly all actives have a fitted effect of over 35% in size. Note: potency is the fitted concentration of half-maximal effect. In a few lines:
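Seed C3RL4 cells; next day add compound, then retinol to 1 uM final; incubate 6 h at 37 C; add CellTiter-Glo; read luminescence after 30 min at RT.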

Test [9] can be described thus: qHTS assay to identify small molecule antagonists of the retinoic acid receptor (RAR) signaling pathway (AID 1159552; note: nearly all actives have a fitted effect of over 50% in size; note: potency is the fitted concentration of half-maximal effect). In short, it runs like this: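 Antagonism of retinol-induced RARE reporter activity was measured in C3RL4 cells. Exposure to compounds and 1 uM final retinol lasted 6 hr at 37 C, with luminescence as endpoint.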
Test [10] is described as follows: qHTS assay to identify small molecule antagonists of the estrogen related receptor (ERR) signaling pathway from Tox21 library - cell viability counter screen (AID 1224834). Note: nearly all actives have a fitted effect of over 30% in size. Note: potency is the fitted concentration of half-maximal effect. In a few lines: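 CellTiter-Fluor fluorescence measured; ERR cells; 17.5 h compound incubation at 37 C; 30 min reagent step.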
The target in test [11] is Retinoic acid receptor RXR-alpha (Homo sapiens) (UniProt P19793). Put plainly: qHTS assay to identify small molecule agonists of the RXR signaling pathway (AID 1159527; calls by dose curve; note: nearly all actives have a fitted effect of over 35% in size). In short, it runs like this:
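Compounds in DMSO were added to RXR-alpha-UAS-bla HEK 293T cells kept in 2% charcoal-stripped serum, and incubated 16 hr at 37 C with 5% CO2. Reporter signal came from a 2 hr B/G FRET substrate step.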

The nature of test [12]: qHTS assay to identify small molecule agonists of the retinoic acid receptor (RAR) signaling pathway (AID 1159553). In short, it runs like this: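 Activation of retinol signaling was monitored via a RARE luciferase reporter in C3RL4 cells. After 6 hr compound treatment at 37 C, detection reagent was added for 30 min at room temperature before luminescence reading.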
Test [13] has as its target Luciferin 4-monooxygenase (Photinus pyralis) (UniProt P08659). Nature of the test: qHTS assay to identify small molecule inhibitors of firefly luciferase (AID 1224835). Note: nearly all actives have a fitted effect of over 25% in size. Note: potency is the fitted concentration of half-maximal effect. In short, it runs like this:
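Quantitative HTS format; KM concentrations of both substrates. Purified P. pyralis FLuc activity quantified from luminescence images.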

Test [14] is described as follows: qHTS assay to identify small molecule antagonists of the estrogen related receptor (ERR) signaling pathway (AID 1224819). In a few lines: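 qHTS in ERR cells, 2,000/well, 1536 format. Cpd (DMSO) added after 6 h settle, 18 h 37 C. One-Glo luminescence, 30 min RT.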
Test [15] can be described thus: qHTS assay to identify small molecule agonists of the estrogen related receptor (ERR) signaling pathway (AID 1224820). In a few lines:
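Cells: ERR line from NTP, 2,000/well. Pre-incubation 6 h, 37 C/5% CO2. Compound (DMSO) pin transfer, 18 h 37 C. One-Glo, 30 min RT, luminescence.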

Test [16] is described as follows: qHTS assay to identify small molecule antagonists of the estrogen related receptor signaling pathway with the pleiotropic PPARgamma coactivator (PGC) cell viability counter screen (AID 1224822;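 note: potency is the fitted concentration of half-maximal effect; viability read after 17.5 h compound exposure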). In short, it runs like this: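 Compounds in DMSO, with positive and negative controls, were applied to PGC/ERR cells (2,000/well) and left 17.5 h at 37 C before CellTiter-Fluor detection.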

Test [17] in a line: qHTS assay to identify small molecule agonists of the estrogen related receptor signaling pathway with the pleiotropic PPARgamma coactivator (PGC) (AID 1224823). In short, it runs like this:
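Steps: plate PGC/ERR cells at 2,000 cells/well; incubate 6 h, 37 C/5% CO2; pin-transfer compounds (DMSO); incubate 18 h, 37 C; add One-Glo; 30 min RT; read luminescence.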

Test [18] is described as follows: qHTS assay to identify small molecule agonists of the AP-1 signaling pathway (AID 1159526; calls by dose curve; note: potency is the fitted concentration of half-maximal effect).
Test [19] concerns the target Nuclear receptor ROR-gamma (Homo sapiens) (UniProt P51449). Put plainly: qHTS assay to identify small molecule antagonists of the retinoid-related orphan receptor gamma (ROR-gamma) signaling pathway (AID 1159521). In short, it runs like this:
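Inducible-expression reporter assay: doxycycline (1 uM final) switched on RORγ in CHO cells bearing a ROR response element-luciferase construct, with test compounds present from 2 h beforehand. Decreased luminescence after 16 h defined antagonist activity.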

Molecules are shown by their SMILES. Records with an inconclusive call do not appear. Active and inactive are the calls of the source. Unless noted, calls come from the whole dose curve; as a rule, active = well fitted curve in the direction sought with a large enough effect in the repeat runs; inconclusive = weak or mixed curves; inactive = no such curve, though single readings can be large; an effect the other way counts as inactive or inconclusive.

Luciferin 4-monooxygenase (Photinus pyralis), sequence (P08659 whole entry, looked up): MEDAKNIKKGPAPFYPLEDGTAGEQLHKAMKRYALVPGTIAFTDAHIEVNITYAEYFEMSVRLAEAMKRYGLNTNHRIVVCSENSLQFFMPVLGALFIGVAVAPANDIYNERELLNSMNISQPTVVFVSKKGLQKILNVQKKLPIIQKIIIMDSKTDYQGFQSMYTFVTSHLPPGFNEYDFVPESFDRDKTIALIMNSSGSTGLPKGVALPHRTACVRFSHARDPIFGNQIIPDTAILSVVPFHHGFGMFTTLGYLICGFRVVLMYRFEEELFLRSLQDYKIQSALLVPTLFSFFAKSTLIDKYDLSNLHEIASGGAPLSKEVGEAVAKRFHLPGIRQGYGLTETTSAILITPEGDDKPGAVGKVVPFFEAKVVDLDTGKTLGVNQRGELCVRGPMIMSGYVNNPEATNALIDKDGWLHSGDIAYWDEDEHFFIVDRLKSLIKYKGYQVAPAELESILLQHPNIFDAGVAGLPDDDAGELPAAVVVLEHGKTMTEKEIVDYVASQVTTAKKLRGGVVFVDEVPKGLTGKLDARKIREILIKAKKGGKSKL
Retinoic acid receptor RXR-alpha (Homo sapiens), sequence (P19793 whole entry, looked up): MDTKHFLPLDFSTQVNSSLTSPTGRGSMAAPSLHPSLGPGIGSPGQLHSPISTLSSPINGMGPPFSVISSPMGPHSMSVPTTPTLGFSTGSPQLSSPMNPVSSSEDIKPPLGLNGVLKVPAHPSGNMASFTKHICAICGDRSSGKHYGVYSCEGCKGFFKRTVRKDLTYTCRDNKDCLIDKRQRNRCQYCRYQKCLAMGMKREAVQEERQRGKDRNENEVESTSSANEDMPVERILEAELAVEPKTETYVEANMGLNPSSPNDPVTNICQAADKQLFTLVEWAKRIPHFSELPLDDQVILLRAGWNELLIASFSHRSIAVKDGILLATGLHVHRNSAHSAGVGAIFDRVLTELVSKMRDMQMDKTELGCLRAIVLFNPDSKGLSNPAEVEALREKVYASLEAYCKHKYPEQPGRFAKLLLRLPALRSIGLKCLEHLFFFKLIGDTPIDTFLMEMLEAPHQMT

Consider `CCCCCCCCCCn1cc[n+](CCCCCCCCCC)c1C`, for which the Potency is 15.5 µM (active) in test [1]; 6.93 µM (active) in [2]; 55 µM (active) in test [3]; 34.7 µM (active) in [4]; 19.4 µM (active) in [5]; 39 µM (active) in test [6]. The Potency in test [7] was 6.93 µM (active); in [8] it was 61.2 µM (active); in test [9], 24.4 µM (active); in test [10] it was 27.3 µM (active).
Take `Cc1onc(-c2ccccc2Cl)c1C(=O)N[C@@H]1C(=O)N2[C@@H]1SC(C)(C)[C@@H]2C(=O)O`: the Potency result in test [1], in test [2], in [3], in test [4], in [5] and in test [6] was “inactive” throughout. Also, the Potency entry in [11], in test [7], in test [8], in test [9], in test [12] and in test [10] was “inactive” each time. Also, in test [13], the Potency result was “inactive”.
On to `C[n+]1cc2c3c(ccc2c2ccc4cc5c(cc4c21)OCO5)OCO3`, for which the Potency in test [1] is 0.58 µM (active); in [2], 1.31 µM (active); in [3], 1.17 µM (active); in test [4], 1.31 µM (active); in test [5], 1.64 µM (active); in test [6], 2.08 µM (active). The Potency was 1.47 µM (active) in test [7]; 3.66 µM (active) in test [8]; 1.83 µM (active) in [9]; 3.1 µM (active) in test [14]; 0.944 µM (active) in [16]; 2.91 µM (active) in [10]. The Potency in test [13] was 6.74 µM (active). Moreover, the result in test [15] and in test [17] was inactive.
For the compound `O=[N+]([O-])c1cc([N+](=O)[O-])c2ccc(S(=O)(=O)O)cc2c1O`, the Potency entry in [1], in test [2], in test [3], in [4], in test [5] and in test [6] was “inactive” each time. Besides, in test [7], the Potency result was “inactive”. Further, the Potency in test [10] was 12.1 µM (active).
For the compound `CC(C)(C)C(=O)OCOC(=O)[C@@H]1N2C(=O)[C@@H](NC(=O)[C@H](N)c3ccccc3)[C@H]2SC1(C)C`, the Potency entry in [1], in test [2], in [3], in [4], in test [5] and in test [6] was “inactive” each time. Besides, the Potency result in test [11], in [7], in test [12], in test [10] and in [13] was “inactive” in each case.
In the case of `CCC1=C[C@@H]2CN(C1)Cc1c([nH]c3ccccc13)[C@@](C(=O)OC)(c1cc3c(cc1OC)N(C)[C@H]1[C@@](O)(C(=O)OC)[C@H](OC(C)=O)[C@]4(CC)C=CCN5CC[C@]31[C@@H]54)C2`, the Potency entry in [1], in test [2], in test [3], in [4], in [5] and in [6] was “inactive” throughout. Moreover, the Potency result in test [8] and in test [13] was “inactive” each time. In addition, the Potency in test [18] was 0.107 µM (active); in test [10] it was 0.0188 µM (active).
On to `CS(=O)(=O)CCNCc1ccc(-c2ccc3ncnc(Nc4ccc(OCc5cccc(F)c5)c(Cl)c4)c3c2)o1`, for which the Potency in test [1] is 29.8 µM (active); in test [2], 21.3 µM (active); in test [3], 16.9 µM (active); in test [4], 15.1 µM (active); in test [5], 29.8 µM (active); in test [6], 21.3 µM (active). Besides, the Potency is 16.9 µM (active) in test [7] and 6.68 µM (active) in test [10]. Moreover, the Potency result in test [8] and in [12] was “inactive” throughout.
As for `CCOc1nc2cccc(C(=O)OC(C)OC(=O)OC3CCCCC3)c2n1Cc1ccc(-c2ccccc2-c2nn[nH]n2)cc1` (stereo unspecified), the Potency in test [1] was 27.5 µM (active); in test [2], 19.5 µM (active); in test [3], 43.6 µM (active); in [4] it was 21.9 µM (active); in test [5], 24.3 µM (active); in test [6], 27.5 µM (active). For the same compound, the Potency is 27.5 µM (active) in test [7], 48.5 µM (active) in test [9] and 54.4 µM (active) in test [10]. The Potency result in test [12] was “inactive”.
For `CCCN(CCC)C(=O)C(CCC(=O)OCCCN1CCN(CCOC(=O)Cc2c(C)n(C(=O)c3ccc(Cl)cc3)c3ccc(OC)cc23)CC1)NC(=O)c1ccccc1` (stereo unspecified), the Potency in test [2] is 26.8 µM (active); in [3] it was 21.3 µM (active); in test [10], 23.7 µM (active). The Potency result in [4], in [5], in [6], in test [8], in test [12] and in test [13] was “inactive” in each case.
`O=C(O)c1c(Cl)cccc1Cl`: the Potency entry in test [2], in test [3], in [4], in test [19], in test [6] and in [18] was “inactive” each time. Also, the Potency result in test [11], in [7], in test [9], in [12], in test [10] and in test [13] was “inactive” throughout.
In the case of `CCC(CN)=C(c1ccccc1)c1ccccc1`, the Potency entry in test [3], in test [4], in test [5], in test [6], in test [7] and in test [8] was “inactive” in each case. The Potency entry in [13] was “inactive”.
With `C[C@]12CCC(=O)C=C1CC[C@@H]1[C@@H]2[C@@H](O)C[C@@]2(C)[C@H]1CC[C@]2(O)C(=O)COC(=O)CCC(=O)O`, the Potency entry in test [1], in test [2], in test [3], in test [4], in [5] and in [6] was “inactive” in each case. For the same compound, the Potency result in test [18], in test [7], in test [8], in test [10] and in [13] was “inactive” each time.
